PubChem BioAssay (NCATS)
Values joined by “and” are separate entries in the source; they are usually repeats but may differ in a detail not shown here. Equal entries are not always repeated. Records with an inconclusive call do not appear. Values without a mark were called inactive. Calls follow the shape of the dose curve; as a rule, active = well fitted inhibition curve with a large enough effect; inconclusive = small, poorly fitted or top-dose-only effect; inactive = flat fitted curve, though single readings scatter. Where a SMILES comes first, the peptide text is derived from it. [ ]: non-standard residue; d: D form. pGlu = O=C1CC[C@@H](C(=O)O)N1

Assay: Drug repurposing screens with cells derived from glioblastoma tumor samples (AID 1345199); also: nearly all actives have a fitted effect of over 40% in size
Settings: GBM patient neurospheres viability, ATP luminescence, 48 h; at 46 µM (top of the series); tumour line A
Outline: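 Primary testing used CD133+ neurospheres from four GBM patients, seven concentrations, 48 h exposure and ATP-based viability; confirmation added three slower-growing patient lines.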
% is scaled to controls: 0 for no effect and ±100 for the full control effect.

| SMILES | activity, negative = cell killing [%] |
| --- | --- |
| O=C(O)CN(CC(=O)O)CC1=CC2C(=CC1=O)Oc1cc(O)c(CN(CC(=O)O)CC(=O)O)cc1C21OC(=O)c2ccccc21 (configuration not stated) | -21.2 |
| CCCCCCOC(=O)c1cccnc1 | -5.32 |
| C[C@H](N)C(=O)N[C@@H](C)P(=O)(O)O | -15.6 |
| O=C(O)c1ccc(NC2OC[C@@H](O)[C@H](O)[C@H]2O)cc1 (some centres not stated) | -26.5 |
| Nc1nccs1 | -20.4 |
| c1ccc2ccccc2c1 | -4.53 |
| OCl | -24.4 |

Same assay, conditions: GBM patient neurospheres viability, ATP luminescence, 48 h; at 46.1 µM (top of the series); tumour line C

| SMILES | activity, negative = cell killing |
| --- | --- |
| NC(N)=O | 7.05% |
| CC(C)(C)CC(C)(C)c1cc(Cc2cc(C(C)(C)CC(C)(C)C)cc(-n3nc4ccccc4n3)c2O)c(O)c(-n2nc3ccccc3n2)c1 | -23.5% |
| C[C@]12CC[C@@H]3c4ccc(O)cc4CC[C@H]3[C@@H]1CC[C@@H]2OP(=O)(O)O | 22.6% |
| O=[n+]1ccn([O-])c2ccccc21 | -17% |
| CC1(C)[C@H]2CC[C@]1(C)[C@H](O)C2 | -20.6% |
| O=C(OC[C@H]1O[C@@H](OC(=O)c2cc(O)c(O)c(OC(=O)c3cc(O)c(O)c(O)c3)c2)[C@H](OC(=O)c2cc(O)c(O)c(OC(=O)c3cc(O)c(O)c(O)c3)c2)[C@@H](OC(=O)c2cc(O)c(O)c(OC(=O)c3cc(O)c(O)c(O)c3)c2)[C@@H]1OC(=O)c1cc(O)c(O)c(OC(=O)c2cc(O)c(O)c(O)c2)c1)c1cc(O)c(O)c(OC(=O)c2cc(O)c(O)c(O)c2)c1 | -14.4% |
| C=C(C)C1CC=C(C)CC1 (configuration not stated) | -2.45% |
| CC(C)O | -14.2% |
| CCC(O)c1ccccc1 (configuration not stated) | 4.78% |
| CC(C)CCCCCCc1ccc(O)cc1 | -24.2% |
| CC[C@@H]1/C=C(\C)C[C@H](C)C[C@H](OC)[C@H]2O[C@@](O)(C(=O)C(=O)N3CCCC[C@H]3C(=O)O[C@H](/C(C)=C/[C@@H]3CC[C@@H](Cl)[C@H](OC)C3)[C@H](C)[C@@H](O)CC1=O)[C@H](C)C[C@@H]2OC | -18.5% |
| OCC(O)CO | 6.43% |
| CCCCCCCCCCCCOCCCN | -14.6% |
| C[N+]1(C)[C@@H]2CC(OC(=O)C(O)(c3cccs3)c3cccs3)C[C@H]1[C@@H]1O[C@@H]12 (some centres not stated) | -20.7% |
| OCc1ccccc1 | 15.3% |
| O=C(OCc1ccccc1)c1cccnc1 | 7.49% |
| CC[C@@H](C)[C@H](N)C(=O)O | -13.6% |
| NCCN | 1.75% |
| C/C=C/C=C/C(=O)O | -7.57% |
| CC1=CCC2CC1C2(C)C (configuration not stated) | 11.1% |
| CC[C@H](C)[C@H](NC(=O)[C@H](Cc1ccccc1)NC(=O)[C@H](C)NC(=O)[C@H](CC(=O)O)NC(=O)[C@H](CCCCN)NC(=O)[C@H](CO)NC(=O)[C@@H]1CCCN1C(=O)[C@@H]1CCC(=O)N1)C(=O)NCC(=O)N[C@@H](CC(C)C)C(=O)N[C@@H](CCSC)C(N)=O ([pGlu]PSKDAFIGLM-NH2) | -14.3% |
| O=C(O)/C=C/c1ccccc1 | 7.51% |
| CC(C)[C@@H]1CC[C@@H](C)C[C@H]1O | -14.4% |
| CO/N=C(\C(=O)N[C@@H]1C(=O)N2C(C(=O)O)=CCS[C@H]12)c1csc(N)n1 | -14% |
| CCCc1nc(C(C)(C)O)c(C(=O)OCc2oc(=O)oc2C)n1Cc1ccc(-c2ccccc2-c2nn[nH]n2)cc1 | -13.1% |
| CC(C)C[C@H](NC(=O)[C@@H](COC(C)(C)C)NC(=O)[C@H](Cc1ccc(O)cc1)NC(=O)[C@H](CO)NC(=O)[C@H](Cc1c[nH]c2ccccc12)NC(=O)[C@H](Cc1cnc[nH]1)NC(=O)[C@@H]1CCC(=O)N1)C(=O)N[C@@H](CCCN=C(N)N)C(=O)N1CCC[C@H]1C(=O)NNC(N)=O | -8.14% and 8.02% |
| COC(=O)c1ccccc1O | 12.1% |
| O=C(NCCNCC(O)COc1ccc(O)cc1)N1CCOCC1 (configuration not stated) | -0.52% |
| C[C@H](CCC(=O)O)[C@H]1CC[C@H]2[C@@H]3CC[C@@H]4C[C@H](O)CC[C@]4(C)[C@H]3C[C@H](O)[C@]12C | -8.85% |
| O=C(O)CN(CC(=O)O)CC1=CC2C(=CC1=O)Oc1cc(O)c(CN(CC(=O)O)CC(=O)O)cc1C21OC(=O)c2ccccc21 (configuration not stated) | -24.7% |
